We go through 40 compounds from PubChem BioAssay (NCI).

Structures are written as SMILES. Several values for one entry are separate records, joined by “and”; a condition that tells them apart may be missing. Equal values may be shown once. The panel holds about 83,000 compounds, 20% with a hit somewhere; the sample as a whole holds those more often.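 Note: values are percent growth. 100 is the growth of untreated cells, values between 100 and 0 indicate rising inhibition; between -100 and 0 indicates cell death.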 Values without a mark were called inactive. Activity calls are given as the source filed them. Rule for the calls: active = growth percent below 10; inactive = the rest.

This experiment relates to MDA-MB-468 breast. The experiment in a line: NCI-60 one-dose screen, 48 h (100 = growth as untreated, 0 = no growth, -100 = all killed). Particulars: 10 µM unless noted.
Regarding `CCOC(=O)C1OC1c1ccccc1` (stereo not given), the growth was 106%. As to `c1ccc(CCn2cccc2)nc1`, the growth was 114%.

On to `Cc1cc(=O)n2nc(-c3cn(C)c4ccc(Cl)cc34)sc2n1`, for which the growth was -42.5% (active). As for `CCCCCCCCCCC[C@@H](C[C@H]1OC(=O)[C@H]1CCCCCC)OC(=O)[C@@H](CC(C)C)NC=O`, the growth is 101%. As for `O=C(Nc1cccc(-n2ccc3c(NC(=O)c4ccccc4)nccc32)c1)c1ccc(N2CCOCC2)c(C(F)(F)F)c1`, the growth is -2.66% (active).

As for `N#Cc1c(-c2ccccc2)nc2c(c(-c3ccccc3)nn2-c2ccccc2)c1-c1ccc(N2CCOCC2)cc1`, the growth is 80.9%. Take `COc1ccc(C(=O)c2cc(OC)c3c(c2)OCO3)cc1O`: the growth was 0.266% (active). As to `CCN(CCNS(C)(=O)=O)c1ccc(N)c(C)c1`, the growth is 56.5% and 69.7%. Next, `C[N+](C)(C)c1ccc(CC2c3ccccc3-c3ccccc32)cc1`: -24.1% (active). On to `COc1ccc(/C=N/Nc2nc(Nc3ccccc3)nc(Nc3ccc(S(N)(=O)=O)cc3)n2)cc1`, for which the growth is 76.3%. Next, `N#Cc1c(-c2ccccc2)cc(-c2ccccc2)n(CC(=O)O)c1=O`: 37.8%; `CC(=O)/C(N=Nc1ccc2oc(=O)ccc2c1)=C(\C)O`: 9.38% (active); `CC(=O)C1CCC(C)=CC1=O` (stereo not given): 116%. The same measure for `Nc1nc(Nc2ccccc2SSc2ccccc2Nc2nc(N)nc(-c3ccc(C(F)(F)F)cc3)n2)nc(-c2ccc(C(F)(F)F)cc2)n1`: 132%; for `O=C(CC(SCc1ccccc1)c1ccccc1)c1ccccc1` (stereo not given): 84.9%; for `Cc1ccc(/C=C2\COc3ccc(O)c(O)c3C2=O)cc1`: -18.5% (active). As for `COc1cccc(/C=C2\Oc3cc(OCCCN4CCCC4)ccc3C2=O)c1OC`, the growth was 93.2%. Regarding `OB(O)c1cccc(-c2nc3ccc4[nH]ncc4c3c3c2CCCC3)c1F`, the growth is 55.3%. Take `COc1ccc(-c2nc(-c3nc4cc(Cl)c(F)cc4[nH]3)c3ccccn23)cc1`: the growth was 54.6%. Consider `COc1cc(C2CC(c3ccc(C)cc3)=NN2C=O)ccc1Oc1nc2c(c(=O)n(C)c(=O)n2C)n1C` (stereo not given), for which the growth is 73.8%. As to `COc1cc(-c2nc(SC(C)C)n(C(C)C)c(=O)c2C#N)ccc1OCc1ccccc1`, the growth was 66.8%.

On to `CN(C)c1ccc(N=Nc2ccc3ccccc3c2)cc1`, for which the growth is 5.06% (active). For the compound `O=C(O)CNC(=O)C1(N2C(=O)c3ccccc3C2=O)CCCC1`, the growth is 98.1%. Regarding `CC[C@@H]1C(=O)N(C)c2cnc(Nc3ccc(C(=O)NC4CCN(C)CC4)cc3OC)nc2N1C1CCCC1`, the growth is -33.3% (active).

As to `CCCCCCCCCCCCSC1=CC(=O)C=CC1=O`, the growth was 82.8%.

`Nc1nn(C(=O)Nc2ccc(Cc3ccccc3)cc2)c2ccc(Cl)cc12`: the growth was 72.3%. Consider `O=C(Nc1ccc(-n2cc(-c3ccncc3)c(-c3ccc(O)c(Cl)c3)n2)cc1)Nc1ccc(Cl)c(C(F)(F)F)c1`, for which the growth is -6.63% (active). Next, `COc1cc(-c2cc(/C=C3\C(=O)Nc4ccc(Cl)cc43)[nH]n2)cc(OC)c1OC`: 67.7%.

Consider `O=[N+]([O-])c1ccc(-c2ncc(-c3ccc(Br)cc3)o2)cc1`, for which the growth is 102%. Regarding `CCN1CCN(C(=O)[C@]23CC[C@@H](C)[C@H](C)[C@@H]2C2=CC[C@@H]4[C@@]5(C)CCC(=O)C(C)(C)[C@@H]5CC[C@@]4(C)[C@]2(C)CC3)CC1`, the growth was -7.11% (active). For the compound `Cc1sc2nc(N3CCCCC3)[nH]c(=O)c2c1C`, the growth is 96.6%.

On to `C#C[C@]1(O)CC[C@H]2[C@@H]3CC=C4c5nc(Nc6ccccn6)sc5CC[C@]4(C)[C@H]3CC[C@@]21C`, for which the growth was 14.2%. For the compound `CCCCCCCCCCCC[n+]1ccc2ccccc2c1`, the growth was -30% (active). Next, `Cc1ncc(C(=O)Nc2ccc(CN3CCN(C)CC3)c(C(F)(F)F)c2)cc1C#Cc1cnc(N)c2ccncc12`: -36.7% (active); `O=C(/C=C/c1cccc(Nc2ccnc3cc(Cl)ccc23)c1)c1ccc(Cl)cc1`: 27.6%. For `Fc1ccc(Nc2ncnc3ccc(-c4cn[nH]c4)cc23)cc1Cl`, the growth is -21.9% (active). As for `COc1ccc(S(=O)(=O)NCCNc2nccc(-c3c(-c4cccc(N)c4)nc4sccn34)n2)cc1`, the growth was 88.5%. In the case of `CSc1nc(CC(C)C)c(C#N)c(=O)n1C`, the growth is -2.71% (active).

`NC(=O)c1cc(I)ccc1NC(=O)/C=C/c1ccccc1`: the growth was 51.9%. Regarding `COc1ccc(/C=C/c2cccc[n+]2C)cc1`, the growth was 73.8%.
